Laboratory results from PubChem BioAssay AID2284347 (EPA ToxCast).
Results filed as inconclusive are left out. Activity calls are given as the source filed them. Rule for the calls: active = hit-call score of the fitted dose curve at least 0.9, where 1 is the maximum; inconclusive = response in the unintended direction; inactive = score below 0.9.

Test system: rainbow trout Peroxisome Proliferator-activated Receptor alpha (PPARa), gene 110490141
Experiment: ATG_rtPPARa_EcoTox2: Attagene TRANS-FACTORIAL EcoTox-2 HepG2 Assay for rainbow trout Peroxisome Proliferator-activated Receptor alpha (PPARa)
Method: ATG_EcoTox2 is a cell-based, multiplexed assay created by modifying the existing Attagene TRANS-FACTORIAL system to include a panel of nuclear receptors from some or all the following species: human (Homo sapiens), african clawed frog (Xenopus laevis), rainbow trout (Oncorhynchus mykiss), japanese medaka (Oryzias latipes), and zebrafish (Danio rerio). The ECOTOX2-FACTORIAL format uses HepG2, a human liver cell line, with measurements taken at 24 hours after chemical dosing in a 24-well plate. ATG_rtPPARa_EcoTox2 is one of 29 assay components calculated in the ATG_EcoTox2 assay. It is designed to make measurements of mRNA induction, a form of inducible reporter, as detected with fluorescence intensity signals by Reverse transcription polymerase chain reaction (RT-PCR) and Capillary electrophoresis technology.The assay endpoint […] was analyzed in the positive analysis fitting direction relative to DMSO as the negative control and baseline of activity. Using a type of inducible reporter, measures of mRNA for gain-of-signal activity can be used to understand the reporter gene at the transcription factor-level as they relate to the gene PPARa. Furthermore, this assay endpoint can be referred to as a primary readout, because this assay has produced multiple assay endpoints where this one serves a reporter gene function. To generalize the intended target to other relatable targets, this assay endpoint is annotated to the nuclear receptor intended target family, where the subfamily is non-steroidal.
Human liver HepG2 cells are transiently transfected with multiple reporter transcription units (MRTUs) in 6-well plates using FuGene 6 reagent (Roche; 3 ml FuGene/1 mg DNA). The MRTU constructs are regulated by a cis-regulating element (promoter). Each RTU expresses a GAL4-UAS that regulates the transcription of a nearby target reporter gene sequence. A major difference between the CIS and TRANS system is that in CIS activities of endogenous TFs are measured, whereas the TRANS assay evaluates changes in activities of exogenous, chimeric NR-Gal4 proteins. […] At the end of 24 hour incubation, total RNA was isolated using TriZol reagent (Invitrogen). The isolated RNA is then reverse-transcribed using oligo(dT) primer and Mo-MLV reverse transcriptase (Invitrogen) with DNAse I (Ambion) treatment for 30 min. The one-tenth of the produced cDNA was amplified by PCR using Taq DNA polymerase (Invitrogen) and two reporter sequence-specific primers. The PCR products were fluorescently labeled by primer extension with 6-arboxyfluorescein (6-FAM) 5'-labeled reporter sequence-specific primer (2 min at 95 C, 20 s at 68 C and 10 min at 72 C) and these products were digested with 5U of HpaI (New England Biolabs) for 2h at 37 C. The fragments were purified using Qiaquick PCR columns (Qiagen), analyzed on an ABI 3130xL genetic analyzer (Applied Biosystems) with peak positions identified by using a set of X-rhodamine (ROX)-labeled MapMarker1000 molecular weight standards (BioVentures). The raw capillary electrophoresis data was processed using Attagraph software (Attagene).

Row | Structure (SMILES) | AC50 | outcome
1 | Cc1cccc(Nc2cc(Cl)nc(SCC(=O)O)n2)c1C | 25 µM (active) | 
2 | CC(c1cc2ccccc2s1)N(O)C(N)=O (configuration not stated) |  | inactive
3 | C=C(c1ccc(C(=O)O)cc1)c1cc2c(cc1C)C(C)(C)CCC2(C)C |  | inactive
4 | CC(C)(Oc1ccc(C2CC2(Cl)Cl)cc1)C(=O)O (configuration not stated) | 75.3 µM (active) | 
5 | CN(CCOc1ccc(CC2SC(=O)NC2=O)cc1)c1ccccn1 (configuration not stated) | 6.15 µM (active) | 
6 | Cc1ccc(C)c(OCCCC(C)(C)C(=O)O)c1 | 10.4 µM (active) | 
7 | CC(C)(Oc1ccc(Cl)cc1)C(=O)O |  | inactive
8 | Cc1nc(-c2ccc(C(F)(F)F)cc2)sc1C(=O)NCc1ccc(OC(C)(C)C(=O)O)cc1 | 0.0823 µM (active) | 
9 | CC(C)(Oc1ccc(CCNC(=O)c2ccc(Cl)cc2)cc1)C(=O)O | 41.3 µM (active) | 
10 | C[C@]12C=CC(=O)C=C1CC[C@@H]1[C@@H]2C(=O)C[C@@]2(C)[C@H]1CC[C@]2(O)C(=O)CO |  | inactive
11 | CC(C)OC(=O)C(C)(C)Oc1ccc(C(=O)c2ccc(Cl)cc2)cc1 |  | inactive
12 | C[C@@H]1C[C@H]2[C@@H]3CCC4=CC(=O)C=C[C@]4(C)[C@@]3(F)[C@@H](O)C[C@]2(C)[C@@]1(O)C(=O)COP(=O)(O)O |  | inactive
